Test results published in PubChem BioAssay AID652115 (Broad Institute, 2013).
Values joined by “and” are separate entries in the source; they are usually repeats but may differ in a detail not shown here. Equal values may be shown once. The campaign covered roughly 330,000 compounds. About 3,800 (1.2%) were called active. Rule as the data show it: active = inhibition above about 15%; inconclusive = no clear call, values can overlap the other calls; inactive = below that. Shown is part of a subset that was picked to be rich in actives. Some structures have more than one record in an assay (separate samples or runs), and their calls can disagree.

These compounds were tested against NAD-dependent protein deacylase sirtuin-5, mitochondrial (Homo sapiens) (UniProt Q9NXA8) (assay: SIRT5 desuccinylase inhibitors, primary screen, biochemical, fluorescence imaging, single point, set 5 (AID 652115)). Conditions: Purified SirT5, succinyl-peptide AMC, trypsin-coupled fluorescence; at 15 µM; stronger effect = higher value.
NAD-dependent protein deacylase sirtuin-5, mitochondrial (Homo sapiens), sequence (Q9NXA8 whole entry, looked up): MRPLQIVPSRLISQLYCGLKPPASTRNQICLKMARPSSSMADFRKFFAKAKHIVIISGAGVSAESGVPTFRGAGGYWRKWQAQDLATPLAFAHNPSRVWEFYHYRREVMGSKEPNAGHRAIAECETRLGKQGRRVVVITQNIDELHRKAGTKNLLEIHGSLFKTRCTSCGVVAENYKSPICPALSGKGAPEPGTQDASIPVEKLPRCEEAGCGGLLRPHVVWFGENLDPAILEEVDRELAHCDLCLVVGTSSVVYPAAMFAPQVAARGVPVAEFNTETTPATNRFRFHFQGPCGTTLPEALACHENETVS
With C/C(=C\c1ccccc1)C1NC(=O)c2c(sc3c2CCCC3)N1 (centres undefined) the inhibition was -1.37% (inactive). With COc1ccc(NC(=O)N2C[C@H](O)COC[C@H]3O[C@@H](CC(=O)NC4Cc5ccccc5C4)CC[C@@H]32)cc1 the inhibition was -1.07% (inactive). For CCC(=O)N1[C@@H]2c3ccc(-c4ccc(F)cc4)c(=O)n3C[C@H]1[C@H](CO)[C@H]2C(=O)N(C)C, the inhibition was -32.2% (inactive). CN(C)C(=O)[C@@H]1[C@@H](CO)[C@@H]2Cn3c(ccc(-c4ccccc4)c3=O)[C@@H]2N1CCC(F)(F)F was tested, and the inhibition was 0.07% (inactive). C[C@H]1CN([C@@H](C)CO)S(=O)(=O)c2ccc(C3=CCCC3)cc2O[C@@H]1CN(C)Cc1ccccc1 was tested, and the inhibition was 24.3% (active). With CN(C)C(=O)c1ccc(-c2ccc(C3[C@@H]4CN(C(=O)Nc5ccccc5)C[C@H]3N4)cc2)cc1 (some centres undefined) the inhibition was -1.69% (inactive). With CCNC(=O)[C@H]1[C@H](CO)[C@H]2Cn3c(ccc(-c4cccc(OC)c4)c3=O)[C@H]2N1Cc1nccs1 the inhibition was -15.5% (inactive). Cc1noc(C)c1NC(=O)Nc1ccc2c(c1)C(=O)N([C@@H](C)CO)C[C@@H](C)[C@H](CN(C)C)O2 was tested, and the inhibition was -1.93% (inactive). For Cc1ccc(S(=O)(=O)Nc2ccc3c(c2)C(=O)N([C@H](C)CO)C[C@@H](C)[C@H](CN(C)S(=O)(=O)c2ccc(C)cc2)OCCCC[C@@H](C)O3)cc1, the inhibition was 15.5% (active). For N#Cc1ccc(-c2ccc([C@@H]3[C@H]4CNC[C@@H]3N4Cc3cc(F)ccc3F)cc2)cc1, the inhibition was -3.56% (inactive). COc1ccc(Br)cc1/C=N/Nc1ccc(S(=O)(=O)Nc2ccccc2C(=O)O)cc1[N+](=O)[O-] was tested, and the inhibition was 47.2% (active). In the case of O=C1c2ccccc2NC(c2ccc(-c3cccc(Cl)c3)o2)N1O (centres undefined), the inhibition is reported as 1.64% (inactive). In the case of Nc1[nH]c(C(=O)c2ccccc2)c(-c2ccc(Cl)cc2Cl)c1C(=O)c1ccccc1, the inhibition is reported as 1.08% (inactive). With COc1cccc(C(=O)Nc2nc3ccc(S(C)(=O)=O)cc3s2)c1 the inhibition was -3% (inactive). CC(Sc1nnc(CNC(=O)c2ccccc2F)n1C)C(=O)Nc1nccs1 (centres undefined) was tested, and the inhibition was -2.13% (inactive). With O=C(NC(c1ccc(-c2ccccc2)cc1)c1cnccn1)C1CCN(CCOc2ccc(Cl)cc2Cl)CC1 (centres undefined) the inhibition was -0.795% (inactive). In the case of O=[N+]([O-])c1ccc2oc(-c3cccc(O)c3)nc2c1, the inhibition is reported as 18.3% (active). CO/N=C(\C(=O)N[C@@H]1C(=O)N2C(C(=O)O)=C(COC(C)=O)CS[C@H]12)c1csc(N)n1 (stereo in doubt) was tested, and the inhibition was -2.03% (inactive) and -4% (inactive) and 22.2% (active). For CCCNC(=O)N1[C@H](CO)[C@@H]2c3ccccc3N(C(=O)C3CC3)C[C@@H]21, the inhibition was 1.05% (inactive). With O=C1NN(c2ccccc2)C(=O)/C1=C/c1ccc(-c2cccc(C(=O)O)c2)o1 the inhibition was 8.67% (inactive). With COC1=C/C(=C/c2c(N)n3nc(CC(=O)N4CCOCC4)sc3nc2=O)C=CC1=O the inhibition was 15.9% (active). CO[C@@H]1CN(C)C(=O)c2ccc(NC(=O)Nc3cc(F)ccc3F)cc2OC[C@@H](C)N(C)C[C@@H]1C was tested, and the inhibition was 4.44% (inactive). In the case of Cc1nn(CC(=O)Nc2ccc(F)cc2)c(=O)c2ccccc12, the inhibition is reported as -1.48% (inactive). For CCCNC(=O)Nc1ccc2c(c1)OC[C@H](C)N(C(=O)C1CCC1)C[C@H](C)[C@@H](OC)CN(C)C2=O, the inhibition was -2.08% (inactive). COCCCNC(=S)NNC(=O)C(O)(c1ccccc1)c1ccccc1 was tested, and the inhibition was -5.23% (inactive). For Cc1cc2cc(CN(Cc3cccs3)Cc3nnnn3CC3CCCO3)c(=O)[nH]c2cc1C (centres undefined), the inhibition was -2.28% (inactive). For COCC(=O)Nc1ccc2c(c1)OC[C@H](C)N(C(=O)c1cnccn1)C[C@@H](C)[C@@H](OC)CN(C)C2=O, the inhibition was 10.6% (inactive). For COc1cc(C2C3=C(CCCC3=O)OC3=C2C(=O)CCC3)ccc1OCC(=O)Nc1ccccc1, the inhibition was 1.24% (inactive). COc1cccc(S(=O)(=O)N[C@H]2CC[C@@H](CCN)O[C@H]2CO)c1 was tested, and the inhibition was 0.762% (inactive). With O=C(C[C@H]1CC[C@H]2[C@@H](COC[C@@H](O)CN2Cc2cccc(C(F)(F)F)c2)O1)NCc1ccncc1 the inhibition was 2.67% (inactive). COCC(=O)N1CC(=O)N2[C@H](CO)[C@@H](c3ccc(C#CC4CCCC4)cc3)[C@H]2C1 was tested, and the inhibition was 0.692% (inactive). In the case of CCc1nnc(NS(=O)(=O)c2ccc(NC(=S)NC(=O)c3cccs3)cc2)s1, the inhibition is reported as 19.1% (active). C[C@@H]1CN([C@@H](C)CO)C(=O)c2cc(NC(=O)Nc3ccc(C(F)(F)F)cc3)ccc2O[C@@H](C)CCCCO[C@@H]1CN(C)C(=O)Nc1cccc2ccccc12 was tested, and the inhibition was -1.14% (inactive). With C[C@@H]1CN([C@@H](C)CO)C(=O)Cc2cc(NC(=O)Nc3ccc4c(c3)OCO4)ccc2O[C@@H]1CN(C)CC1CCCCC1 the inhibition was 18.8% (active). With O=C1CCC(C(=O)N2CCC(O)(c3ccccc3)CC2)CN1CCc1ccccc1 (centres undefined) the inhibition was 15.1% (active). With O=C(OCC(=O)N1CCOCC1)c1ccc2ccccc2c1 the inhibition was -8.77% (inactive). With CC(C)NC(=O)Nc1ccc2c(c1)C(=O)N([C@H](C)CO)C[C@H](C)[C@@H](CN(C)C)OCCCC[C@H](C)O2 the inhibition was 0.043% (inactive). In the case of CN1c2ccc(-c3cccc(F)c3)cc2[C@@H]2[C@@H](CCN2C(=O)Nc2ccccc2F)[C@@H]1CO, the inhibition is reported as -18.1% (inactive). For O=C(Cc1ccc([N+](=O)[O-])cc1)NCCS(=O)(=O)N1CCN(c2ccccc2)CC1, the inhibition was -5.2% (inactive).
